Compound activity deposited in PubChem BioAssay by National Center for Advancing Translational Sciences (NCATS).
GBA activity: modulators of human glucocerebrosidase | 48,000 compounds, 1.1% hits | purified enzyme, resorufin glucoside fluorescence (screen aimed at inhibitors), 20 min | Potency, µM | P04062 | AID 360; in the data active = potency below about 15 µM; inconclusive = mostly about 16 µM to 33 µM;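 also: the screen sought inhibitors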
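Compounds titrated against 0.2 nM normal enzyme, 30 uM resorufin beta-D-glucopyranoside substrate, citrate/phosphate buffer with taurocholate and tween-20, pH 5.9. Reaction ran 20 min at room temperature; fluorescence (Ex 548/Em 600) gave AC50.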
HEK293 cAMP ctrl: parental HEK293 cAMP activation (counter-screen); parental HEK293 CNG cAMP sensor, membrane potential fluorescence; Potency, µM (highest dose often 57.1 µM), for the others: at the highest dose activation, actives largely listed as activators; 73,000 compounds, 2.5% hits; AID 938; active = well fitted activation curve with a large enough effect; inconclusive = small, poorly fitted or top-dose-only effect; inactive = no such curve, though single readings can be large or run the other way; also: % of control where 0% means no effect; nearly all actives have a fitted effect of over 55% in size
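Parental HEK 293 cells stably expressing a modified CNG channel (no TSHR) report cAMP rise as membrane depolarization. Membrane potential dye with 100 uM RO 20-1724 was loaded for 60 min at room temperature, then compound added for 30 min; fluorescence read at 590 nm.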
PK Bst: alters activity of Bacillus stearothermophilus pyruvate kinase; purified pyruvate kinase, luminescence ATP production; ribose 5-phosphate activator present at AC10; Potency, µM; 51,000 compounds, 1.2% hits; in the data active = potency below about 11 µM; inconclusive = mostly about 12 µM to 25 µM;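 the screen sought inhibitors and activators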;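 also: scaled between full activation by ribose 5 phosphate and full inhibition by luteolin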
TSHR agonist: agonists of human thyroid stimulating hormone receptor; P16473; 73,000 compounds, 0.48% hits; Potency, µM (top dose mostly 57.1 µM), for inactives: top-dose activation, most hits filed as activators; HEK293-CNG-TSHR cells (CNG channel as cAMP sensor), membrane potential dye, cAMP; active = well fitted activation curve with a large enough effect in the main read-out, with a control signal flat, not every such curve was filed as active; inconclusive = small, poorly fitted or top-dose-only effect, or a change in a side signal; inactive = no such curve, though single readings can be large or run the other way; % of control where 0% means no effect;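 also: the control signal comes from parental cells without the receptor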
Target sequence (P16473 whole entry, looked up): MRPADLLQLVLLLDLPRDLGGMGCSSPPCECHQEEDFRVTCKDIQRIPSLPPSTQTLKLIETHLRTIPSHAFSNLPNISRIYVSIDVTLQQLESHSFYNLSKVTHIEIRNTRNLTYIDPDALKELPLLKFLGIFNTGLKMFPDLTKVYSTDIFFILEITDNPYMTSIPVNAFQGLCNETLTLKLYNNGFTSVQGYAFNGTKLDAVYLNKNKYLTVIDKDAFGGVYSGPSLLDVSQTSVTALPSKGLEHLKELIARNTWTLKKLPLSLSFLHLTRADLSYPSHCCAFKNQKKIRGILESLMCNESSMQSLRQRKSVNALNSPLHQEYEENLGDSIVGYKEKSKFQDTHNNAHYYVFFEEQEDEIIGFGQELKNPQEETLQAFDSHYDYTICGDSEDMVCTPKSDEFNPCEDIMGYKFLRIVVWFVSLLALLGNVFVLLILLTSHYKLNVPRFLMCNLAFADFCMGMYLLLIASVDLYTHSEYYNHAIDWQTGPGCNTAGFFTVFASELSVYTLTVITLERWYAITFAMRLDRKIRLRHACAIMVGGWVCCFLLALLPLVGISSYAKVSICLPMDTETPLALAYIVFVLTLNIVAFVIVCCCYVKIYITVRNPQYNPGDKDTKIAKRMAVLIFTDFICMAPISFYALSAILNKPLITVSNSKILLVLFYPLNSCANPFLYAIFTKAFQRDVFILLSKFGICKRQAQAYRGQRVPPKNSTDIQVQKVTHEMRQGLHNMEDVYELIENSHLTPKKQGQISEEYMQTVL
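HEK 293 cells stably expressing TSHR and a modified CNG channel, with CNG-only parental cells as counterscreen, were preloaded 60 min at room temperature with membrane potential dye containing 100 uM RO 20-1724. Compound exposure was 30 min, and depolarization was read as fluorescence at 590 nm.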
The depositor's hits bear a star; i = inactive; u = inconclusive; x = no result shown; [ ] = another dose, or the depositor's remark. In the library only some 4% were active in any assay of this set; here they are far more common. Potency is read from the fitted curve at half-maximal effect.

SMILES | GBA activity | HEK293 cAMP ctrl | PK Bst | TSHR agonist
CC(=O)c1c(C(C)=O)c(C)n(NC(=O)c2cccnc2)c1C | >77 | 4µM* | >57 | u
OC[C@@H]1O[C@@H](n2cnc3c(NC4CCCCC4)ncnc32)[C@@H](O)[C@H]1O | x | 21% | x | x
Cc1oc(-c2ccc(F)cc2)cc1-c1nn2c(-c3ccoc3C)nnc2s1 | >77 | 16µM* | x | u
Cc1ccc(OCC(=O)N2CCCCC2)c(Br)c1 | >77 | u | >57 | u
COc1ccc(CN/C(C)=C(/C#N)C(N)=O)cc1OC | >77 | -2% | >57 | 13µM*
Oc1ccc(-c2nc3ccccn3c2NCc2ccc3c(c2)OCO3)cc1 | 0.89* | -31% | x | u
c1ccc2nc(-c3nc4ccccc4[nH]3)ccc2c1 | >77 | u | 0.54* | u
COc1ccc(-c2[nH]ncc2-c2ccc3c(c2)OCCO3)c(O)c1 | >77 | 15% | >57 | 10%
CCN1c2ccccc2-c2nc3ccccc3n2C1c1ccncc1 (stereo unspecified) | >77 | 20µM* | >57 | u
Cc1cc(Cl)cc(Cl)c1OCC(=O)NCc1ccco1 | x | -3%[11.4 µM] | x | x
COc1ccccc1-n1nc(C(=O)Nc2ccc3c(c2)OCO3)c2ccccc2c1=O | >77 | 25% | >57 | 11%
COc1cccc(-c2nnc(SCC(=O)OC(C)C)n2N)c1 | >77 | 11% | u | 13µM*
CC(C)n1c(C(=O)OCC(=O)NCc2ccc3c(c2)OCO3)cc2occc21 | >77 | 16µM* | >57 | u
CCOC(=O)c1ccc(N2C(=O)c3n[nH]c(C)c3C2c2ccc(O)cc2)cc1 (stereo unspecified) | >77 | 3% | >57 | 29%
O=C(c1cc2c(s1)CCCC2)n1cccn1 | >77 | 11% | i | 4%
CN(C)C=Nc1ncc2c3ccccc3n(Cc3ccccc3)c2c1C#N | >77 | 32µM* | >57 | u
CC1(C)Cc2cccc(OCC(=O)Nc3ccccc3N3CCOCC3)c2O1 | >77 | 20µM* | >57 | u
CCC(C)(C(=O)NC1CCCCC1)N(Cc1ccco1)C(=O)c1ccc2c(c1)OCO2 (stereo unspecified) | >77 | 7.9µM* | >57 | u
O=C(CSc1nc(-c2ccccc2)nc2c1CCCC2)N1CCOCC1 | >77 | 23% | >57 | 13µM*
c1ccc(CCNc2c3c(nc4ncnn24)CCC3)cc1 | >77 | 6.3µM* | x | u
CCC1CCCCN1C(=O)Cn1c(C(=O)OC)cc2ccsc21 (stereo unspecified) | x | 25µM* | >57 | u
Nc1ncnc2c1ncn2[C@@H]1O[C@H](COP(=O)(O)O)[C@@H](O)[C@@H]1O | x | -7%[25.6 µM] | x | -5%[25.6 µM]
O=C(c1cnn2c(C(F)(F)F)cc(-c3ccc4c(c3)OCO4)nc12)N1CCCCC1 | >77 | 20µM* | >57 | u
CC(C)C(=O)Nc1ccc(N2CCN(S(C)(=O)=O)CC2)cc1 | >77 | 0% | >57 | 5%[11.4 µM]
COc1cc2oc(-c3ccccc3)cc(=O)c2cc1O | x | 8% | x | 0%
SMILES | GBA activity | HEK293 cAMP ctrl | PK Bst | TSHR agonist
O=C(c1cccc(C(=O)N2CCN(Cc3ccccc3)CC2)c1)N1CCN(Cc2ccccc2)CC1 | >77 | 1.3µM* | >57 | u
NCCNc1ncnc2ccc(Cl)cc12 | x | 7%[11.4 µM] | x | -7%[11.4 µM]
O=c1sc2ccccc2n1COc1ccccc1 | x | 25µM* | x | u
COc1ccc(NC(=O)N2CCn3c2nc2ccccc23)cc1 | >77 | 12% | 5.6* | -5%
c1ccc(-c2ccc(-c3ccc(C4=NCCN4)cc3)o2)cc1 | x | 0%[11.4 µM] | x | 5%[11.4 µM]
Cc1ccc(C(=O)[C@@H]2[C@@H]3[C@@H](C(=O)[C@@H]4OC[C@H]3O4)[C@@H]3C=Cc4ccccc4N23)cc1 | x | -8% | x | -2%
CN1CCN(c2ccnc(-c3ccc(N(C)C)cc3)n2)CC1 | x | -17% | x | 0%
Cc1onc(-c2ccccc2Cl)c1C(=O)Nc1ccccc1C(N)=O | x | 0% | x | -5%
Nc1c(OCC(=O)O)ccc2cc(S(=O)(=O)O)ccc12 | x | 1%[11.4 µM] | x | -6%[11.4 µM]
CC(C)CO/N=C1/C[C@@H](O)[C@@H](O)[C@@H]2[C@@H]3C(=O)N([C@@H](C)c4ccccc4)C(=O)[C@H]3CC[C@H]12 | x | -7%[11.4 µM] | x | x
COc1ccc(OC)c(CN2CCN(C(=O)c3cccs3)CC2)c1 | >77 | 11% | >57 | 8%
O=C(NCc1ccccc1)NC1(C(=O)Nc2ccc3c(c2)OCCO3)CCCCC1 | x | 15% | >57 | 2µM*
COC(=O)c1ccc(CSc2nc3c(cnn3-c3ccc(C)c(C)c3)c(=O)[nH]2)o1 | 14* | 10% | >57 | x
Cc1c(C(=O)NCc2ccc3c(c2)OCO3)oc2ccccc12 | x | 25µM* | x | u
Cc1onc(-c2ccccc2Cl)c1C(=O)Nc1cccc2nsnc12 | >77 | 32µM* | >57 | u
COc1ccc(OC)c(-n2c(SCC(C)=O)nnc2-c2cccc(S(=O)(=O)N(C)C)c2)c1 | >77 | u | >57 | u
COC(=O)c1ccc(C(NC(=O)OCc2ccccc2)/C(F)=C/[C@@H](C)C(=O)NCCO)cc1 (stereo partly specified) | x | 10% | x | 4%
COc1ccccc1-c1cc(=O)c2cc(O)ccc2o1 | x | 40µM* | x | u
CN(c1ccc(OCc2nnc(-c3ccccc3)o2)cc1)S(=O)(=O)c1ccccc1 | >77 | 16µM* | >57 | u
O=[N+]([O-])c1cccc(/C=N\NC2=CS(=O)(=O)C=C2)c1 | x | 3%[11.4 µM] | x | 5%[11.4 µM]
O=S(=O)(c1cccc(C(F)(F)F)c1)N(CCCN1CCOCC1)Cc1cccs1 | 11* | 23% | >57 | 13%
[O-][N+](=Nc1ccccc1)c1ccccc1 | x | -18% | x | -4%
CCCCCN=c1ccn(Cc2ccccc2)c2ccccc12 | x | 16µM* | x | u
Nn1c(SCc2csc(-c3ccccc3)n2)nnc1-c1cccs1 | >77 | 25µM* | >57 | u
COc1ccc(OC)c(NC(=O)C2COc3ccccc3O2)c1 (stereo unspecified) | x | 57% | x | x
SMILES | GBA activity | HEK293 cAMP ctrl | PK Bst | TSHR agonist
CCOc1ccc(-c2nn3c(-c4ccc(OC)cc4)nnc3s2)cc1 | x | x | >11 | x
CCOC(=O)C1CCN(C(C(=O)Nc2ccc3c(c2)OCCO3)c2ccccc2)CC1 (stereo unspecified) | >77 | 13µM* | >57 | u
COc1cc2c3cc1Oc1c(OC)c(OC)cc4c1[C@@H](Cc1ccc(O)c(c1)Oc1ccc(cc1)C[C@@H]3N(C)CC2)CN(C)C4 | x | 1%[11.4 µM] | x | 15%[11.4 µM]
Cc1oc(-c2ccccc2F)nc1CS(=O)(=O)CC(=O)N1CCOCC1 | x | 32µM* | x | u
CCN1c2ccccc2-c2nc3ccccc3n2C1c1ccccn1 (stereo unspecified) | >77 | 16µM* | >57 | u
N#CCSc1nc2cc(C(=O)N3CCCC3)ccc2c(=O)n1Cc1ccccc1 | >77 | 11% | >57 | 10%
CSc1nc(C)cc(Nc2ccc(O)c(CN3CCCCC3)c2)n1 | x | -1%[11.4 µM] | x | -1%[11.4 µM]
